Results filed as inconclusive are left out. Active and inactive are the calls of the source. Unless noted, calls come from the whole dose curve.

Experiment [1] is described as follows: Inducers of the Endoplasmic Reticulum Stress Response (ERSR) in human glioma: Validation (AID 504836; active = well fitted curve in the direction sought with a large enough effect; an effect the other way counts as inactive or inconclusive; note: 0% is about no effect). In a few lines: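 Stably transfected U87-MG glioma cells carrying a GRP78-based luciferase sensor; 16 h compound incubation. Luminescence end-point read 10 min after Bright-Glo addition at room temperature.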
The nature of experiment [2]: qHTS for Inhibitors of the Functional Ribonucleoprotein Complex (vRNP) of Lassa (LASV) Arenavirus: Viability assay - alamar blue signal for LASV Primary Screen (AID 1347083; calls by dose curve; tested in HEK293 reporter line; note: nearly all actives have a fitted effect of over 80% in size; note: potency is the fitted concentration of half-maximal effect).
Experiment [3] is described as follows: qHTS for Inhibitors of the Functional Ribonucleoprotein Complex (vRNP) of Lymphocytic Choriomeningitis Arenaviruses (LCMV): Viability assay - alamar blue signal for LCMV Primary Screen (AID 1347085; calls by dose curve; tested in HEK293 reporter line; note: nearly all actives have a fitted effect of over 80% in size; note: potency is the fitted concentration of half-maximal effect).
Experiment [4] can be described thus: Primary qHTS to identify inhibitors of SARS-CoV-2 cell entry (AID 1645846). Note: nearly all actives have a fitted effect of over 45% in size. Note: potency is the fitted concentration of half-maximal effect. The conditions noted are these: activity change, negative = inhibition: at 57.1 µM (top of the series) unless noted. The method in brief: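 HEK293 cells stably expressing human ACE2, pre-treated 1 h with compound, then infected with MLV particles pseudotyped with Wuhan-Hu-1 spike (C-terminal 19-aa truncation). Luciferase luminescence after 48 h at 37 °C, normalised to spike PP and bald PP.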

A short description of experiment [5]: Confirmatory qHTS for VERO E6 Cytotoxicity Assay: Counterscreen for SARS-CoV-2 CPE Assay (AID 1508605). Note: potency is the fitted concentration of half-maximal effect; nearly all actives have a fitted effect of over 60% in size.
Experiment [6] in a line: Confirmatory qHTS for activators (rescue) of SARS-CoV-2 Cytopathic Effect (CPE) (AID 1508606). Note: 0% is about no effect; nearly all actives have a fitted effect of over 70% in size.
A short description of experiment [7]: Cytotoxicity counterscreen for inhibitors of SARS-CoV-2 cell entry (AID 1645845). Note: nearly all actives have a fitted effect of over 50% in size. In a few lines: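 HEK293-ACE2 cells (Expi293F stably expressing human ACE2) seeded overnight, then compound for 1 h plus 48 h at 37C. Viability as ATP content by luminescence; normalized to wells with cells and media-only wells.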
Experiment [8] deals with Bile acid receptor (Homo sapiens) (UniProt Q96RI1). The experiment can be described thus: qHTS assay for small molecule agonists of farnesoid X receptor signaling (AID 588527).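 Note: 0% = vehicle basal and 100% = reference agonist.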 The conditions noted are these: HEK293T FXR-UAS-bla, beta-lactamase ratio, 16 h; activation: stronger effect = higher value. The method in brief: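 Quantitative HTS used FXR-UAS-bla HEK293T cells with 16 h compound incubation at 37 C. EC50 values came from concentration-response curves normalized to chenodeoxycholic acid.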

Experiment [9] has as its target Peroxisome proliferator-activated receptor delta (Homo sapiens) (UniProt Q03181). The experiment can be described thus: qHTS assay for small molecule agonists of peroxisome proliferator-activated receptor delta signaling (AID 588534).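 Note: 0% = DMSO basal wells and 100% = positive control agonist at 10 µM.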 The method in brief:
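Cell-based beta-lactamase reporter assay run in agonist mode: cells seeded and incubated 5 hrs at 37 C, compounds added and incubated 18 hrs at 37 C. CCF4 dye fluorescence read after 2 hrs at RT; EC50 and efficacy from Hill fits.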

Experiment [10] is described as follows: Confirmatory qHTS to identify inhibitors of SARS-CoV-2 cell entry (AID 1645844). Note: potency is the fitted concentration of half-maximal effect; nearly all actives have a fitted effect of over 45% in size. The method in brief:
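HEK293-ACE2 cells were pretreated 1 h with compound, then infected with MLV-based pseudoparticles bearing C-terminally truncated Wuhan-Hu-1 spike for 48 h at 37C; luciferase luminescence normalized to spike PP and bald PP wells.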

Experiment [11] in a line: VSVG counterscreen qHTS to identify inhibitors of SARS-CoV-2 cell entry (AID 1645847). Note: potency is the fitted concentration of half-maximal effect; nearly all actives have a fitted effect of over 65% in size. The method in brief:
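HEK293-ACE2 cells (Expi293F, human ACE2) pretreated 1 h with compound, then infected with MLV-based VSV-G pseudotyped particles for 48 h at 37 C; luciferase luminescence normalized to VSV-G PP and bald PP wells.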

Experiment [12] concerns the target Alpha-galactosidase (Coffea arabica) (UniProt Q42656). The experiment is described as follows: Counterscreen for Glucocerebrosidase Inhibitors: qHTS Assay for Coffee Bean alpha-Galactosidase at pH 4.5 (AID 957; active = well fitted curve in the direction sought with a large enough effect; an effect the other way counts as inactive or inconclusive;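 note: plate controls were enzyme alone for no effect and no enzyme for full effect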). The method in brief: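 Green coffee bean enzyme (2 nM final) was incubated with compounds (0.7 nM to 77 uM) and 4-methylumbelliferyl alpha-D-galactopyranoside (80 uM final) in 50 mM citric acid, 0.005% Tween-20, pH 4.5, 20 min at room temperature; AC50 from Hill fits.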

Experiment [13] shares this target. The experiment is described as follows: Counterscreen for Glucocerebrosidase Inhibitors: qHTS Assay for Coffee Bean alpha-Galactosidase at pH 5.9 (AID 998; active = well fitted curve in the direction sought with a large enough effect; an effect the other way counts as inactive or inconclusive;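 note: plate controls were uninhibited enzyme for no effect and no-enzyme basal signal for full effect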). The method in brief: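 Green coffee bean enzyme (2 nM) with 4-methylumbelliferyl alpha-D-galactopyranoside (80 uM) in 50 mM citric acid, 0.005% Tween-20, pH 5.9, 20 min at room temperature; compounds 0.7 nM–77 uM. Stopped at pH 10, fluorescence Ex365/Em440; Hill-fit AC50.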

In experiment [14] the target is Nucleoprotein (Lymphocytic choriomeningitis virus (strain Armstrong)) (UniProt P09992). The experiment is described as follows: qHTS for Inhibitors of the Functional Ribonucleoprotein Complex (vRNP) of Lymphocytic Choriomeningitis Arenaviruses (LCMV): LCMV Primary Screen - GLuc reporter signal (AID 1347086). For activity change, negative = inhibition: % is set by controls: 0 for no effect and ±100 for the full control effect. Note: nearly all actives have a fitted effect of over 70% in size. Note: potency is the fitted concentration of half-maximal effect.
Experiment [15] in a line: qHTS profiling of the MIPE4 collection as inhibitors of Plasmodium falciparum (3D7) proliferation (AID 743344; call rule not given here;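 note: scaled between DMSO vehicle wells and 0.29 µM artemisinin as full inhibition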). The conditions noted are these: P. falciparum 3D7 in erythrocytes, SYBR Green DNA fluorescence, 72 h; at 28.5 µM (top of the series) unless noted. In a few lines:
(§1)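 Erythrocytes infected with P. falciparum (0.3% parasitemia, 2.5% hematocrit) incubated with compounds 72 h at 37 C, 5% CO2. Lysis with saponin/Triton buffer containing SYBR Green I, overnight at room temperature in the dark; DNA fluorescence (485/535 nm) normalised to 0.29 uM artemisinin and DMSO.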

Experiment [16] is described as follows: qHTS profiling of the MIPE4 collection as inhibitors of Plasmodium falciparum (DD2) proliferation (AID 743345; call rule not given here). The conditions noted are these: P. falciparum Dd2 in erythrocytes, SYBR Green DNA, 72 h; at 28.5 µM (top of the series) unless noted. In a few lines:
as §1

A short description of experiment [17]: qHTS profiling of the MIPE4 collection as inhibitors of Plasmodium falciparum (DD2) proliferation (Rep 2) (AID 743346; call rule not given here). The conditions noted are these: P. falciparum Dd2 in erythrocytes, SYBR Green DNA, 72 h; at 28.5 µM (top of the series) unless noted. The method in brief: as §1

Alpha-galactosidase (Coffea arabica), sequence (Q42656 whole entry, looked up): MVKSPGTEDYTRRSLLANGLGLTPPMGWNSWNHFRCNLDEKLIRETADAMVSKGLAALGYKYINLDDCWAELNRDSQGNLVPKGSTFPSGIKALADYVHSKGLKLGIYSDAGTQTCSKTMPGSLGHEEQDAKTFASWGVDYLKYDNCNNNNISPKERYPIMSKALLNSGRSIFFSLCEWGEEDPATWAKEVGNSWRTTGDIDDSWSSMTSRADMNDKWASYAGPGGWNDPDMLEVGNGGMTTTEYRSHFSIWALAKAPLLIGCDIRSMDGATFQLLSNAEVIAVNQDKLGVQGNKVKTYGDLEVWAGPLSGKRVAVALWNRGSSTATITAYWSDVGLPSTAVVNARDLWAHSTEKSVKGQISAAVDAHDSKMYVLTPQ
Nucleoprotein (Lymphocytic choriomeningitis virus (strain Armstrong)), sequence (P09992 whole entry, looked up): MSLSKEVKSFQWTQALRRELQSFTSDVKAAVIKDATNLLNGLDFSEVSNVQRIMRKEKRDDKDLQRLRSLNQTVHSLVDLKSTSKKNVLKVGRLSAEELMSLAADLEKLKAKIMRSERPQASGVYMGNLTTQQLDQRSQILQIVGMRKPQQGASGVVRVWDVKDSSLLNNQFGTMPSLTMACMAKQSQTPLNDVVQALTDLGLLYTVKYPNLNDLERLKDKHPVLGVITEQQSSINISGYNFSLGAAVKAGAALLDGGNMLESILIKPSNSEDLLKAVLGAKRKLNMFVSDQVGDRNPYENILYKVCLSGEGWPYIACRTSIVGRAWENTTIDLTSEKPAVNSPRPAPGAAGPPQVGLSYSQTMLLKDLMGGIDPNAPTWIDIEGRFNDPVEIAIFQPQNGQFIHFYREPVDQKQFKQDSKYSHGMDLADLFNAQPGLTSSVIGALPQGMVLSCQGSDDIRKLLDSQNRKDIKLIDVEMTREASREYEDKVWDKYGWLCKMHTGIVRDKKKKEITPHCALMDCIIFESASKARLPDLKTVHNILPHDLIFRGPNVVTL
Bile acid receptor (Homo sapiens), sequence (Q96RI1 whole entry, looked up): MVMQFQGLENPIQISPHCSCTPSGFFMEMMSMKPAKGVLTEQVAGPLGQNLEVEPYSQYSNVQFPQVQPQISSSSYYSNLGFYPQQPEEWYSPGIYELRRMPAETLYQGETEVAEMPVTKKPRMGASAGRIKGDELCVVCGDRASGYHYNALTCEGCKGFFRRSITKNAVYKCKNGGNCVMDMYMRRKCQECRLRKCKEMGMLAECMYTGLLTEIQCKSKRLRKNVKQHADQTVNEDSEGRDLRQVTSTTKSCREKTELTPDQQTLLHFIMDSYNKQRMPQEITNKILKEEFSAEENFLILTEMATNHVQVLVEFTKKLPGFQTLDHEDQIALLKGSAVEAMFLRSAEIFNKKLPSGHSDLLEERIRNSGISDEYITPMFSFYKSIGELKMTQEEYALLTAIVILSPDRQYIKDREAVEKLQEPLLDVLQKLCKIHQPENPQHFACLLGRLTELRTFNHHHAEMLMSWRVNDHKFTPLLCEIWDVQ
Peroxisome proliferator-activated receptor delta (Homo sapiens), sequence (Q03181 whole entry, looked up): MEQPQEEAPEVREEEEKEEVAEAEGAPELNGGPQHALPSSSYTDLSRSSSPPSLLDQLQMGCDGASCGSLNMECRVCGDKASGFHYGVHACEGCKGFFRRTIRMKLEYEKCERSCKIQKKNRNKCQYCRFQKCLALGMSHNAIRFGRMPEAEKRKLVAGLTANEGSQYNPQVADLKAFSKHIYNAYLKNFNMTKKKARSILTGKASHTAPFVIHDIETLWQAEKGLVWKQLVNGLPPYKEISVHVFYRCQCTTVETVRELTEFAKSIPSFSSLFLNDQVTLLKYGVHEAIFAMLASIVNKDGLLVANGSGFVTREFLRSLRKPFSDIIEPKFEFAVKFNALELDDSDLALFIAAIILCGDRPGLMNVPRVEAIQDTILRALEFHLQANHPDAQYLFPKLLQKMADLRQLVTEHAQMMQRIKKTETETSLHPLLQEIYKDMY

With `O=C(c1ccc(OCCCc2cnc[nH]2)cc1)C1CC1`, in [1], the result was inactive. For the same compound, the Potency entry in [2] and in [3] was “inactive” in each case.

With `CN(C)CCN1C(=O)c2cccc3cc(N)cc(c23)C1=O`, the Potency was 7.69 µM (active) in experiment [2], 6.85 µM (active) in [3] and 7.08 µM (active) in experiment [4].

As to `CN(C)Cc1c(C(=O)NCCOc2ccc(C(=O)NO)cc2)oc2ccccc12`, the Potency in [2] is 2.43 µM (active); in experiment [3], 1.37 µM (active). The Potency entry in experiment [4] was “inactive”.

For `c1cncc(CN2CCC(n3ncc4c(N5CCOCC5)nc(-c5ccc6[nH]ccc6c5)nc43)CC2)c1`, the Potency in experiment [2] is 1.22 µM (active); in experiment [3] it was 2.43 µM (active); in experiment [5], 2.51 µM (active). Further, the Potency result in experiment [6] was “inactive”.

For `CC(C)Oc1ccc(C(=O)N[C@H](CNC(=O)CN(C)C)Cc2ccc(-c3cn4cccc([C@H](C)O)c4n3)cc2)cc1Cl`, the Potency in [2] is 1.93 µM (active); in experiment [3], 0.968 µM (active). Also, the Potency result in experiment [7] was “inactive”.

Turning to `CC(C=CC1=C(C)CCCC1(C)C)=CC=CC(C)=CC(=O)Nc1ccc(O)cc1`, in [8], the activation is 2.75% (inactive). Besides, the Potency result in [9] is “inactive”. Further, the Potency in [2] and in experiment [3] was 44.4 µM (active) in each case.

As to `COc1ccc(F)c(F)c1C(=O)c1cnc(NC2CCN(S(C)(=O)=O)CC2)nc1N`, the Potency in experiment [2] was 2.73 µM (active); in experiment [3], 6.11 µM (active); in [10] it was 0.0681 µM (active); in experiment [11], 0.0681 µM (active). Moreover, the activity change, negative = inhibition in experiment [4] was -92.2%.

Regarding `COc1cc(C(=O)NC2CCN(C)CC2)ccc1Nc1ncc2c(n1)N(C1CCCC1)CCC(=O)N2C(C)C`, the values for the Potency in [2], in experiment [3] and in experiment [4] were 27.3 µM (active), 15.3 µM (active) and 31.6 µM (active), respectively.

Consider `CC(=O)O[C@@H]1[C@@H](O)C2OC3C=C(C)C(=O)[C@@H](O)[C@]3(CO)C1(C)C21CO1` (some centres not stated), for which the Potency in experiment [3] is 0.316 µM (active).

Take `CCCCCCN(CCCCCC)C(=O)Cc1c(-c2ccc(F)cc2)[nH]c2ccccc12`: the compound was classed as inactive in [12], in experiment [13] and in experiment [1]. Moreover, in [2], the Potency result was “inactive”.

Regarding `NC(=O)Nc1cc(-c2ccc(CN3CCOCC3)cc2)sc1C(N)=O`, in [2], the Potency was 7.69 µM (active). The Potency result in experiment [14] and in [7] was “inactive” throughout.

Consider `Cc1c(NC(=O)OC[C@@H]2COCCN2)cn2ncnc(Nc3ccc4c(cnn4Cc4cccc(F)c4)c3)c12`, for which the figures for the Potency in [2] and in experiment [5] were 1.22 µM (active) and 11.2 µM (active), respectively. Besides, the Potency result in [7] is “inactive”.

Take `CC[C@H](CC[C@@H](C)[C@H]1CC[C@H]2[C@@H]3CC=C4C[C@@H](O)CC[C@]4(C)[C@@H]3CC[C@]12C)C(C)C`: the parasite growth, % of DMSO control in experiment [15] was determined as 94%. Also, the parasite growth remaining, % of DMSO control (lower = more inhibition) in [16] amounted to 101%. For the same compound, in experiment [17], the parasite growth, % of control (lower = inhibition) amounted to 179%. In addition, the results for the Potency in experiment [2] and in experiment [3] were 8.63 µM (active) and 2.43 µM (active), respectively.

As to `O=C1NC(=O)c2cc(Nc3ccccc3)c(Nc3ccccc3)cc21`, the result in experiment [12], in experiment [13] and in experiment [1] was inactive. In experiment [2], the Potency entry was “inactive”. Moreover, the Potency in [5] is 11.2 µM (active).

With `O=C(Nc1cccc(Br)c1)c1cccc(S(=O)(=O)N2CCCCCC2)c1`, the Potency is 24.3 µM (active) in experiment [2], 15.3 µM (active) in experiment [14] and 31.6 µM (active) in experiment [4].

The record behind these values is PubChem BioAssay (NCATS).
